In ChEMBL document CHEMBL1961873, “Compounds: GSK PKIS; Assays: Nanosyn kinase panel” (2012):

Experiments:
[1] = molecular target: Serine/threonine-protein kinase 26 (Homo sapiens) (UniProt Q9P289); conditions: at 1 µM;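 further: mean inhibition of MST4 kinase activity, reported from the GSK PKIS inhibitor-set screening panel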
[2] = molecular target: Serine/threonine-protein kinase PAK 1 (Homo sapiens) (UniProt Q13153); conditions: at 0.1 µM
[3] = molecular target: Serine/threonine-protein kinase PAK 1 (Homo sapiens) (UniProt Q13153); conditions: at 1 µM
[4] = molecular target: Serine/threonine-protein kinase PAK 2 (Homo sapiens) (UniProt Q13177); conditions: at 0.1 µM
Serine/threonine-protein kinase PAK 2 (Homo sapiens), sequence (Q13177 whole entry): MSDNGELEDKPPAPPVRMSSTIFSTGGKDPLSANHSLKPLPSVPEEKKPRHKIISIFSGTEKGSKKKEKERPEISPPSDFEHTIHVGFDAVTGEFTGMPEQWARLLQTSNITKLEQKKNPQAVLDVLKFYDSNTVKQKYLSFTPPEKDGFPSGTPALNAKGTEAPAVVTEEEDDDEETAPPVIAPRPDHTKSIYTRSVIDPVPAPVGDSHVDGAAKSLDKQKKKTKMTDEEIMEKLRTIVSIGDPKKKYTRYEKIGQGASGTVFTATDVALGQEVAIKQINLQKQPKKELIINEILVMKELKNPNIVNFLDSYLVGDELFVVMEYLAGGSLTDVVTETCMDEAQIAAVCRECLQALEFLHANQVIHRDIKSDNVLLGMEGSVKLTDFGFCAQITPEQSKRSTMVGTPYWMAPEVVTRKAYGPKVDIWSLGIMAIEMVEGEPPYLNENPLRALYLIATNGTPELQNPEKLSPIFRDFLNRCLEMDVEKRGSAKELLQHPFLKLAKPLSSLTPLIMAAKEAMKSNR

[5] = molecular target: Serine/threonine-protein kinase PAK 2 (Homo sapiens) (UniProt Q13177); conditions: at 1 µM
[6] = molecular target: Serine/threonine-protein kinase PAK 3 (Homo sapiens) (UniProt O75914); conditions: at 0.1 µM
Serine/threonine-protein kinase PAK 3 (Homo sapiens), sequence (O75914 whole entry, looked up): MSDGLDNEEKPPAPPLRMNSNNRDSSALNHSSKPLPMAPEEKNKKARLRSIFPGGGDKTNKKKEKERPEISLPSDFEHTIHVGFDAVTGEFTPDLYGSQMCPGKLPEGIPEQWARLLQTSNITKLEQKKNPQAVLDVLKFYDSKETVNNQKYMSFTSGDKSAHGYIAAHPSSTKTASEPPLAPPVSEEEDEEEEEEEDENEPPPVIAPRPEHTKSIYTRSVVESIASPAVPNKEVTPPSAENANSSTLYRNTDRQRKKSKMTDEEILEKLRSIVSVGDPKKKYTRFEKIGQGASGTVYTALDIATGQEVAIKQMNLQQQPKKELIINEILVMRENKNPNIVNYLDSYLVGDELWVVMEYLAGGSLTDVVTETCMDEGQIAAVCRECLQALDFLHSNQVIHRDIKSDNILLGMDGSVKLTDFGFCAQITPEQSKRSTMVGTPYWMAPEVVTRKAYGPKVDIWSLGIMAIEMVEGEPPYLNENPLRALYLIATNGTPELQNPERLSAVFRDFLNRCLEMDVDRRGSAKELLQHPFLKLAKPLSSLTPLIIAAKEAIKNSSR

[7] = molecular target: Serine/threonine-protein kinase PAK 3 (Homo sapiens) (UniProt O75914); conditions: at 1 µM
[8] = molecular target: Serine/threonine-protein kinase PAK 5 (Homo sapiens) (UniProt Q9P286); conditions: at 0.1 µM
Serine/threonine-protein kinase PAK 5 (Homo sapiens), sequence (Q9P286 whole entry, looked up): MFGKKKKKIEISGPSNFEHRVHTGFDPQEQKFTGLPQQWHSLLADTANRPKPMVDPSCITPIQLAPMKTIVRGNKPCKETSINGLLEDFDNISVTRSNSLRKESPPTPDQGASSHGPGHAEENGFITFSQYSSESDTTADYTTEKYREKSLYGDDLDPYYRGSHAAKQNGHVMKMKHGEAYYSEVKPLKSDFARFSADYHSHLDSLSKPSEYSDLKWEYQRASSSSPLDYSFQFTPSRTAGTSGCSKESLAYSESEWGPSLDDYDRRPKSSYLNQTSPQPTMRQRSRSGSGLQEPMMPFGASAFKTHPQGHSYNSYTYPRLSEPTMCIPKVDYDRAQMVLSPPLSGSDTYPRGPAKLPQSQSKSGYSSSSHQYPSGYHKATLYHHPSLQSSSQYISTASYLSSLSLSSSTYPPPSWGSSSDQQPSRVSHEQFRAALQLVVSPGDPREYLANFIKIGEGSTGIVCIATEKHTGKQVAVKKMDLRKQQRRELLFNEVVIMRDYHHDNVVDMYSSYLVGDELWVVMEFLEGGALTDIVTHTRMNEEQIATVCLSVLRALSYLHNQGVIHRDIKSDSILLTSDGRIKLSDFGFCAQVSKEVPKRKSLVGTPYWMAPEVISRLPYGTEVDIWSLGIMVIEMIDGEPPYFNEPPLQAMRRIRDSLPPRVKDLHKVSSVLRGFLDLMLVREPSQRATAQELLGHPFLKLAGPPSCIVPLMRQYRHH

[9] = molecular target: Serine/threonine-protein kinase PAK 5 (Homo sapiens) (UniProt Q9P286); conditions: at 1 µM
[10] = molecular target: Serine/threonine-protein kinase PAK 6 (Homo sapiens) (UniProt Q9NQU5); conditions: at 0.1 µM;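 further: mean PAK6 inhibition reported from the GSK PKIS screen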
Serine/threonine-protein kinase PAK 6 (Homo sapiens), sequence (Q9NQU5 whole entry, looked up): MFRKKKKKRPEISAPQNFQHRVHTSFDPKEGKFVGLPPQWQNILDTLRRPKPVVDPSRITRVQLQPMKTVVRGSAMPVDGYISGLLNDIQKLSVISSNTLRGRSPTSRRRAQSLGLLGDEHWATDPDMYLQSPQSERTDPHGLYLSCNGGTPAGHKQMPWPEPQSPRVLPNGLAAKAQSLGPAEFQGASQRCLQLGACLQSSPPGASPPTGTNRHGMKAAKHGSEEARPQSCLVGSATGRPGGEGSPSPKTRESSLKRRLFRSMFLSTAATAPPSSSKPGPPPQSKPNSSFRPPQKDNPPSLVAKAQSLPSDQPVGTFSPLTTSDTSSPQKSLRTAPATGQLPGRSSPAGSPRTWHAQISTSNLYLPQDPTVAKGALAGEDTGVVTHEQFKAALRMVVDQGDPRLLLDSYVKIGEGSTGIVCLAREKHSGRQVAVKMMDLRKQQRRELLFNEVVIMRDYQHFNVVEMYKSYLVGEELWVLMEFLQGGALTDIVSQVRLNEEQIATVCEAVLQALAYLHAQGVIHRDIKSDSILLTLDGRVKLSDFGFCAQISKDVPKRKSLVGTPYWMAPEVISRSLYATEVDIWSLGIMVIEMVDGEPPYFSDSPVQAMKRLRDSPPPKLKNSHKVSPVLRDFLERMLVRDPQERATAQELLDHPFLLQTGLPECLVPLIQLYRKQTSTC

Serine/threonine-protein kinase PAK 1 (Homo sapiens), sequence (Q13153 whole entry): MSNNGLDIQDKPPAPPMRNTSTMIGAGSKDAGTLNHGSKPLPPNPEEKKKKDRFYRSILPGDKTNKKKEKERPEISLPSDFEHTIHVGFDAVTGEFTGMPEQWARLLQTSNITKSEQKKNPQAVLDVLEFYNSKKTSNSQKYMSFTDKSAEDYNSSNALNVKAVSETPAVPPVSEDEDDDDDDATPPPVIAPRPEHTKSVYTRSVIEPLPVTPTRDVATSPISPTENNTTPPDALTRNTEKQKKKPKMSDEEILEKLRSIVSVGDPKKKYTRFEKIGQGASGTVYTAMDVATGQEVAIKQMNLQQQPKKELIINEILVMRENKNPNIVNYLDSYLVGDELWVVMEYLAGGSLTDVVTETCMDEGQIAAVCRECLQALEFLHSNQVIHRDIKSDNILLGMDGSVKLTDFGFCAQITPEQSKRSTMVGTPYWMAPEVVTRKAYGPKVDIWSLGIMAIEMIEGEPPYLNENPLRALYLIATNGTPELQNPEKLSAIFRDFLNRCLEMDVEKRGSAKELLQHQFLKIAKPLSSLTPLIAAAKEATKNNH
Serine/threonine-protein kinase 26 (Homo sapiens), sequence (Q9P289 2-416 limits assumed): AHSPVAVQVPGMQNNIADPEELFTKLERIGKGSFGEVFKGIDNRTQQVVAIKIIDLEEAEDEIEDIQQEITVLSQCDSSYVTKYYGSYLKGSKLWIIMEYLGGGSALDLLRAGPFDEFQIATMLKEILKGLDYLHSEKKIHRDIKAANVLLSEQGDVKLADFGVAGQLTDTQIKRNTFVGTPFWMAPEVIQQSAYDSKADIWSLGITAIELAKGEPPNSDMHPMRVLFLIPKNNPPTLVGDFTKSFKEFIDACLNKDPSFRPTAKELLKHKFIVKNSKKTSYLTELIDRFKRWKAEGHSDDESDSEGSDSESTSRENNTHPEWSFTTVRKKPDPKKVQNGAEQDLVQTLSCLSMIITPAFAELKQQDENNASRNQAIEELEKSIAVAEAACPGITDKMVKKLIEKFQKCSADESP

**Q.** Which results are given for `CCCN1CCC(c2ccc(Nc3nc(Nc4cc(F)ccc4C(N)=O)c4cc[nH]c4n3)c(OC)c2)CC1`?
**A.** inhibition [1]: 0.06%; inhibition [2]: 5.31%; inhibition [3]: 3.04%; inhibition [4]: 1.19%; inhibition [5]: 2.08%; inhibition [6]: 4.32%; inhibition [7]: 5.21%; inhibition [8]: 1.36%; inhibition [9]: 22.6%; inhibition [10]: -9.18%

**Q.** For `CCOc1ccc2c(-c3ccnc(Nc4cccc(C(F)(F)F)c4)n3)cnn2n1`, which inhibition [1] is on record?
**A.** Its inhibition is 0.13%.

**Q.** What about the inhibition [2] of the same molecule?
**A.** The inhibition was 4.57%.

**Q.** And the inhibition [3]?
**A.** The inhibition was 3.75%.

**Q.** What about the inhibition [4] of the same molecule?
**A.** The inhibition was -0.07%.

**Q.** And the inhibition [5]?
**A.** Its inhibition is -0.6%.

**Q.** What about the inhibition [6] of the same molecule?
**A.** Its inhibition is 3.17%.

**Q.** What about the inhibition [7] of the same molecule?
**A.** Its inhibition is 2.39%.

**Q.** And the inhibition [8]?
**A.** The inhibition was 0.65%.

**Q.** And the inhibition [9]?
**A.** The inhibition was -0.74%.

**Q.** What about the inhibition [10] of the same molecule?
**A.** The inhibition was -3.86%.

**Q.** `O=C(Nc1n[nH]c2cc(-c3ccc(F)cc3)ccc12)C1CC1` was tested. Which inhibition [1] did it give?
**A.** Its inhibition is -1.27%.

**Q.** What about the inhibition [2] of the same molecule?
**A.** The inhibition was 5.64%.

**Q.** And the inhibition [3]?
**A.** Its inhibition is 5.57%.

**Q.** What about the inhibition [4] of the same molecule?
**A.** Its inhibition is 1.33%.

**Q.** And the inhibition [5]?
**A.** Its inhibition is 0.78%.

**Q.** What about the inhibition [6] of the same molecule?
**A.** The inhibition was 3.25%.

**Q.** What about the inhibition [7] of the same molecule?
**A.** The inhibition was 3.1%.

**Q.** And the inhibition [8]?
**A.** Its inhibition is 4.4%.

**Q.** What about the inhibition [9] of the same molecule?
**A.** The inhibition was -1.87%.

**Q.** And the inhibition [10]?
**A.** Its inhibition is 2.33%.

**Q.** What does the source list for `COc1ccc(-c2cc(-c3c[nH]nc3-c3ccccn3)ccn2)cc1`?
**A.** inhibition [1]: -0.46%; inhibition [2]: 0.78%; inhibition [3]: 3.96%; inhibition [4]: 2.66%; inhibition [5]: 1.63%; inhibition [6]: 5.46%; inhibition [7]: 5.49%; inhibition [8]: 3.54%; inhibition [9]: 1.94%; inhibition [10]: 6.89%

**Q.** Which inhibition [1] does the source give for `NS(=O)(=O)c1ccc(Nc2ncc(-c3ccccc3)o2)cc1` here?
**A.** The inhibition was -2.5%.

**Q.** And the inhibition [2]?
**A.** Its inhibition is 4.04%.

**Q.** What about the inhibition [3] of the same molecule?
**A.** The inhibition was 7.88%.

**Q.** And the inhibition [4]?
**A.** The inhibition was 2.52%.

**Q.** And the inhibition [5]?
**A.** Its inhibition is 1.78%.

**Q.** What about the inhibition [6] of the same molecule?
**A.** The inhibition was 4.23%.

**Q.** And the inhibition [7]?
**A.** The inhibition was 5.19%.

**Q.** What about the inhibition [8] of the same molecule?
**A.** Its inhibition is 8.88%.

**Q.** And the inhibition [9]?
**A.** The inhibition was 9.45%.

**Q.** What about the inhibition [10] of the same molecule?
**A.** Its inhibition is -1.35%.

**Q.** Which inhibition [1] does the source give for `c1cc(-c2cnn3nc(N4CCOCC4)ccc23)nc(NC2CC2)n1` here?
**A.** The inhibition was -4.91%.

**Q.** What about the inhibition [2] of the same molecule?
**A.** Its inhibition is -0.13%.

**Q.** And the inhibition [3]?
**A.** The inhibition was 5.07%.

**Q.** What about the inhibition [4] of the same molecule?
**A.** Its inhibition is 3.69%.

**Q.** What about the inhibition [5] of the same molecule?
**A.** The inhibition was 3.04%.

**Q.** What about the inhibition [6] of the same molecule?
**A.** Its inhibition is 4.26%.

**Q.** And the inhibition [7]?
**A.** The inhibition was 4.93%.

**Q.** What about the inhibition [8] of the same molecule?
**A.** The inhibition was 6.57%.

**Q.** What about the inhibition [9] of the same molecule?
**A.** The inhibition was 1.19%.

**Q.** What about the inhibition [10] of the same molecule?
**A.** Its inhibition is 4.42%.

**Q.** What does the source list for `CCn1cc(-c2ccnc3[nH]ccc23)c(-c2cccc(NC(=O)Nc3ccc(OCc4ccccc4)cc3)c2)n1`?
**A.** inhibition [1]: -5.19%; inhibition [2]: 0.97%; inhibition [3]: 0.73%; inhibition [4]: -0.8%; inhibition [5]: -0.35%; inhibition [6]: 1.3%; inhibition [7]: 1.28%; inhibition [8]: -1.74%; inhibition [9]: -3.66%; inhibition [10]: 5.15%

**Q.** With `CS(=O)(=O)CCNCc1ccc(-c2ccc3ncnc(Nc4ccc(OCc5ccccc5)c(C(F)(F)F)c4)c3c2)o1` as the molecule, how does the inhibition [1] read?
**A.** The inhibition was -2.67%.

**Q.** What about the inhibition [2] of the same molecule?
**A.** The inhibition was 4.26%.

**Q.** What about the inhibition [3] of the same molecule?
**A.** The inhibition was 8.46%.

**Q.** What about the inhibition [4] of the same molecule?
**A.** The inhibition was 1.24%.

**Q.** And the inhibition [5]?
**A.** The inhibition was 1.28%.

**Q.** What about the inhibition [6] of the same molecule?
**A.** The inhibition was 4.99%.

**Q.** What about the inhibition [7] of the same molecule?
**A.** Its inhibition is 4.14%.

**Q.** What about the inhibition [8] of the same molecule?
**A.** Its inhibition is 1.91%.

**Q.** What about the inhibition [9] of the same molecule?
**A.** Its inhibition is 3.73%.

**Q.** And the inhibition [10]?
**A.** The inhibition was -5.25%.

**Q.** For `COC(=O)Nc1nc2ccc(S(=O)(=O)c3ccc(NC(=O)Nc4cc(C(F)(F)F)ccc4F)cc3)cc2[nH]1`, which inhibition [1] is on record?
**A.** Its inhibition is -2.57%.

**Q.** And the inhibition [2]?
**A.** Its inhibition is 5.36%.

**Q.** And the inhibition [3]?
**A.** The inhibition was 4.48%.

**Q.** And the inhibition [4]?
**A.** Its inhibition is 2.17%.

**Q.** What about the inhibition [5] of the same molecule?
**A.** Its inhibition is 1.9%.

**Q.** What about the inhibition [6] of the same molecule?
**A.** Its inhibition is 2.62%.

**Q.** What about the inhibition [7] of the same molecule?
**A.** The inhibition was 3.11%.

**Q.** What about the inhibition [8] of the same molecule?
**A.** The inhibition was -4.37%.

**Q.** And the inhibition [9]?
**A.** Its inhibition is -3.51%.

**Q.** And the inhibition [10]?
**A.** Its inhibition is -3.27%.
